# PubChem BioAssay (NCATS)
# Inconclusive results are not listed. A call without a number means that no potency is given here. Calls of active or inactive are those of the source. Unless noted, calls come from the whole dose curve; as a rule, active = well fitted curve in the direction sought with a large enough effect; inconclusive = small, poorly fitted or top-dose-only effect, or another doubt; inactive = no such curve, though single readings can be large; an effect the other way counts as inactive or inconclusive.
# How the values were obtained:
# [1] = NCATS anti-infectives library activity on the primary C. elegans qHTS viability assay (AID 1745855; calls by dose curve; note: potency is the fitted concentration of half-maximal effect); details: C. elegans worm area imaging, day 7; series mostly up to 41.8 µM
# Method in brief: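 Titration-based screen in worms: eggs hatched overnight in M9, L1 larvae fed TOP10 capsules in S medium with compound, incubated 21 °C for 7 days; fluorescent objects gated by size and intensity at days 0, 3 and 7.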
# [2] = molecular target: Metallo-beta-lactamase type 2 (Klebsiella pneumoniae) (UniProt C7C422); test: qHTS to identify inhibitors of the New Delhi Metallo-beta-lactamase (NDM): assay validation screen against the NCATS LOPAC Collection (AID 1794843); details: NDM-1 enzyme, nitrocefin hydrolysis, absorbance 485 nm; series mostly up to 38.4 µM; note: potency is the fitted concentration of half-maximal effect
# Sequence of Metallo-beta-lactamase type 2 (Klebsiella pneumoniae) (C7C422 whole entry, looked up): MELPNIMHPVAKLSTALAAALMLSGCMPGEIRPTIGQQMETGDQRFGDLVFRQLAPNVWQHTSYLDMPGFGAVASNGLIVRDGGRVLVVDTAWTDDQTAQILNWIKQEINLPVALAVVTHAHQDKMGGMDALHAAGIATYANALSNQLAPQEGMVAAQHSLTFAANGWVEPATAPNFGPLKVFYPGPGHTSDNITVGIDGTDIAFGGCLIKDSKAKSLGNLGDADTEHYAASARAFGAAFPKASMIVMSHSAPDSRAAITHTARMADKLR
# Method in brief: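 Enzyme 2 nM final, 50 mM HEPES pH 7.0, 1 uM ZnSO4, 0.01% Tween20; cpds in DMSO, preincub w/ enzyme; + nitrocefin (50 uM stock); A485 at plateau; no-enzyme column as blank.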
# [3] = molecular target: Glutathione peroxidase 1 (Homo sapiens) (UniProt P07203); test: Primary qHTS Assay for Inhibitors of Recombinant Selenoprotein Glutathione Peroxidase 1 (GPX1) (AID 1845191); details: recombinant GPX1, GR-coupled NADPH fluorescence, 15 min; series mostly up to 48.8 µM; note: nearly all actives have a fitted effect of over 65% in size; note: potency is the fitted concentration of half-maximal effect
# Sequence of Glutathione peroxidase 1 (Homo sapiens) (P07203 whole entry, looked up): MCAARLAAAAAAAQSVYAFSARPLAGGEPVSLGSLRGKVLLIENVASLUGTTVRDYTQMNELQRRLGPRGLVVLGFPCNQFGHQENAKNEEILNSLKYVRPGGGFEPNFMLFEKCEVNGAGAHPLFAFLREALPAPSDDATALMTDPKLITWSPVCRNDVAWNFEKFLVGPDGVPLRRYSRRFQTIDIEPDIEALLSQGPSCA
# Method in brief: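 NADPH consumption tracked by fluorescence at 340/450 nm between t=0 and t=15 min, room temperature. Final mix: 10 nM GPX1, 100 nM glutathione reductase, 1 mM GSH, 0.5 mM NADPH, 0.5 mM cumene hydroperoxide, 0.01% BSA; 30 min compound–enzyme preincubation.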
# [4] = molecular target: Phospholipid hydroperoxide glutathione peroxidase GPX4 (Homo sapiens) (UniProt P36969); test: Primary qHTS Assay for Inhibitors of Recombinant Selenoprotein Glutathione Peroxidase 4 (GPX4) (AID 1845192); details: recombinant GPX4, GR-coupled NADPH fluorescence, 15 min; series mostly up to 50 µM; note: nearly all actives have a fitted effect of over 65% in size
# Sequence of Phospholipid hydroperoxide glutathione peroxidase GPX4 (Homo sapiens) (P36969 whole entry, looked up): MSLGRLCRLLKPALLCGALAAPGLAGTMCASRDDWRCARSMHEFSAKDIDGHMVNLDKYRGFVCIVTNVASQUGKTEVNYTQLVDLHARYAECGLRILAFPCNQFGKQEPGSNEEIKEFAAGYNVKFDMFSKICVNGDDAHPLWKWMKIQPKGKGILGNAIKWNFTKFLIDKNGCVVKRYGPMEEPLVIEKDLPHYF
# Method in brief: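 NADPH consumption followed by fluorescence at 340/450 nm, t=0 and after 15 min at room temperature. Reaction started with cumene hydroperoxide (0.5 mM final) after 30 min compound–GPX4 preincubation; final 200 nM GPX4, 100 nM GR, 1 mM GSH, 0.5 mM NADPH.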
# [5] = molecular target: Luciferin 4-monooxygenase (Photinus pyralis) (UniProt P08659); test: Primary firefly luciferase (FLuc) qHTS assay for identification of artifact compounds. (AID 1845220); details: purified firefly luciferase, luminescence, 5 min; series mostly up to 54.1 µM; note: nearly all actives have a fitted effect of over 60% in size
# Method in brief: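 Compounds sat 15 min at room temperature with 10 uM luciferin and 10 uM ATP (pH 7.6 Tris acetate). Firefly luciferase (10 nM final) was then added, and luminescence was read 5 min later. Data normalized to no-enzyme and DMSO controls were Hill-fitted.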
# [6] = Primary fluorescence-based thiol-reactive (MSTI) qHTS assay for identification of artifact compounds. (AID 1845221); details: MSTI thiol-reactivity probe, 1 h; series mostly up to 53.8 µM; note: potency is the fitted concentration of half-maximal effect; nearly all actives have a fitted effect of over 65% in size
# Method in brief: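 MSTI probe at 4 uM final in 2% DMSO/PBS pH 7.4; compounds, 1 h at room temperature in dark. Fluorescence Ex/Em 525/598 nm, normalised to Acetyl-MSTI and MSTI, fitted to 4-parameter Hill.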
# [7] = Primary redox qHTS assay for identification of artifact compounds. (AID 1845223); details: Amplex Red/HRP redox cycling with DTT, fluorescence; series mostly up to 53.8 µM
# Method in brief: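 Redox-cycling detection via DTT (250 uM final) oxidation coupled to Amplex Red (25 uM)/HRP (250 mU/mL) in HBSS. 15 min preincubation plus 30 min after DTT, room temperature. Ex/Em 525/598 nm; 4-parameter Hill fit against DMSO and 10 uM DA3003.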
smiles,measurement,setting,value
CC(C)(C)c1cc(C=C(C#N)C#N)cc(C(C)(C)C)c1O,Potency,[1],290 nM (active)
same,Potency,[2],inactive
same,Potency,[3],inactive
same,Potency,[4],inactive
[Cl-].[Cl][Pt].[NH2-].[NH2-].c1ccncc1,Potency,[2],3980 nM (active)
same,Potency,[3],inactive
C[N+]1(C)CCN(c2ccccc2)CC1,Potency,[2],inactive
same,Potency,[3],inactive
same,Potency,[4],inactive
CC12NC(Cc3ccccc31)c1ccccc12 (stereo not drawn),Potency,[2],inactive
same,Potency,[3],inactive
same,Potency,[4],inactive
COc1ccc2c(c1)C13CCCCC1C(C2)N(C)CC3 (stereo not drawn),Potency,[2],inactive
same,Potency,[3],inactive
same,Potency,[4],inactive
CN1CCC[C@@H]1Cc1c[nH]c2ccc(Nc3ncccc3[N+](=O)[O-])cc12,Potency,[2],inactive
same,Potency,[3],inactive
same,Potency,[4],inactive
same,Potency,[5],inactive
same,Potency,[6],1680 nM (active)
same,outcome,[7],inactive
CCCCCCCCCC(=O)O[C@H]1CC[C@H]2[C@@H]3CCC4=CC(=O)CC[C@]4(C)[C@H]3CC[C@]12C,Potency,[3],inactive
CCCN(CCC)CCc1ccc(O)c(O)c1,Potency,[2],inactive
same,Potency,[3],inactive
same,Potency,[4],inactive
Nc1cc2c(ncn2CCOCP(=O)(O)O)c(=O)[nH]1,Potency,[2],inactive
same,Potency,[3],inactive
same,Potency,[4],inactive
O=C1OC2(c3cc(Br)c(O)cc3Oc3c2cc(Br)c(O)[c]3[Hg])c2ccccc21 (stereo not drawn),Potency,[3],inactive
CC(=O)c1c(O)c(C)c(O)c(Cc2c(O)c3c(c(C(=O)/C=C/c4ccccc4)c2O)OC(C)(C)C=C3)c1O,Potency,[2],inactive
same,Potency,[3],inactive
same,Potency,[4],inactive
NC(CCCCCP(=O)(O)O)C(=O)O (stereo not drawn),Potency,[2],inactive
same,Potency,[3],inactive
same,Potency,[4],inactive
COc1ccc2c(c1)/C(=C/c1cnc[nH]1)C(=O)N2,Potency,[3],inactive
NC(=O)COc1c(F)cc(SCCNS(=O)(=O)c2ccccc2)cc1F,Potency,[2],inactive
same,Potency,[3],inactive
same,Potency,[4],inactive
CN1CC[C@@]2(C)c3cc(OC(=O)Nc4ccccc4)ccc3N(C)[C@@H]12,Potency,[2],inactive
same,Potency,[3],inactive
same,Potency,[4],inactive
C[N+]1(C)CCOC(O)(c2ccc(-c3ccc(C4(O)C[N+](C)(C)CCO4)cc3)cc2)C1 (stereo not drawn),Potency,[2],inactive
same,Potency,[3],inactive
same,Potency,[4],inactive
CCCCCCCCCCCCCC(=O)O[C@@H]1[C@@H](C)[C@@]2(O)[C@@H](C=C(CO)C[C@@]3(O)C(=O)C(C)=C[C@@H]23)C2C(C)(C)[C@@]21OC(C)=O (stereo partly drawn),Potency,[2],inactive
same,Potency,[3],inactive
same,Potency,[4],inactive
NCC(O)c1cc(O)c(O)cc1F (stereo not drawn),Potency,[2],inactive
same,Potency,[3],inactive
same,Potency,[4],inactive
O=C(NC1CN2CCC1CC2)c1cc2ccoc2cn1 (stereo not drawn),Potency,[2],inactive
same,Potency,[3],inactive
same,Potency,[4],inactive
Cc1c2ccncc2c(C)c2c1[nH]c1ccccc12,Potency,[2],inactive
same,Potency,[3],inactive
same,Potency,[4],inactive
CCCN1CC[C@@H]2c3cc(O)ccc3CC[C@@H]21,Potency,[2],inactive
same,Potency,[3],inactive
same,Potency,[4],inactive
CCCN1CCC[C@@H](c2cccc(O)c2)C1,Potency,[2],inactive
same,Potency,[3],inactive
same,Potency,[4],inactive
c1ccc2c(c1)[I+]c1ccccc1-2,Potency,[2],inactive
same,Potency,[3],inactive
same,Potency,[4],inactive
CC1(C(=O)O)C2CCC(O2)C1(C)C(=O)O (stereo not drawn),Potency,[2],inactive
same,Potency,[3],inactive
same,Potency,[4],inactive
N[C@@H](Cn1oc(=O)[nH]c1=O)C(=O)O,Potency,[2],inactive
same,Potency,[3],inactive
same,Potency,[4],inactive
Oc1ccc2c3c1O[C@H]1c4[nH]c5ccccc5c4C[C@@]4(O)C(C2)N(CC2CC2)CCC314 (stereo partly drawn),Potency,[2],inactive
same,Potency,[3],inactive
same,Potency,[4],inactive
CCS(=O)(=O)Nc1cccc(C(=C2CCCCC2)c2cnc[nH]2)c1,Potency,[2],inactive
same,Potency,[3],inactive
same,Potency,[4],inactive
C=CCN1C[C@@H](C)N([C@H](c2ccc(C(=O)N(CC)CC)cc2)c2cccc(OC)c2)C[C@@H]1C,Potency,[2],inactive
same,Potency,[3],inactive
same,Potency,[4],inactive
CCCn1c(=O)c2[nH]c(C3CCCC3)nc2n(CCCOC(=O)c2ccc(S(=O)(=O)F)cc2)c1=O,Potency,[2],inactive
same,Potency,[3],inactive
same,Potency,[4],inactive
Nc1ccc(CCN2CCN(c3cccc(C(F)(F)F)c3)CC2)cc1,Potency,[2],inactive
same,Potency,[3],inactive
same,Potency,[4],inactive
O=[N+]([O-])c1cc(I)c(O)c(I)c1,Potency,[3],inactive
CN1CCc2cc(O)cc3c2[C@H]1Cc1ccc(O)c(O)c1-3,Potency,[2],inactive
same,Potency,[3],inactive
same,Potency,[4],inactive
NCCCP(=O)(O)O,Potency,[2],inactive
same,Potency,[3],inactive
same,Potency,[4],inactive
CC(Cc1ccc(OCC(=O)O)cc1)NCC(O)c1cccc(Cl)c1 (stereo not drawn),Potency,[2],inactive
same,Potency,[3],inactive
same,Potency,[4],inactive
OC1CCCCC1N1CCC(c2ccccc2)CC1 (stereo not drawn),Potency,[2],inactive
same,Potency,[3],inactive
same,Potency,[4],inactive
CN1CC[C@@]2(C)c3cc(O)ccc3N(C)C12 (stereo partly drawn),Potency,[2],inactive
same,Potency,[3],inactive
same,Potency,[4],inactive
NCC(CP(=O)(O)O)c1ccc(Cl)cc1 (stereo not drawn),Potency,[2],inactive
same,Potency,[3],inactive
same,Potency,[4],inactive
C#CCN[C@H](C)Cc1ccccc1,Potency,[2],inactive
same,Potency,[3],inactive
same,Potency,[4],inactive
CCNC(=O)[C@H]1O[C@@H](n2cnc3c(N)ncnc32)[C@H](O)[C@@H]1O,Potency,[2],inactive
same,Potency,[3],inactive
same,Potency,[4],inactive
CCCN(CCC)[C@H]1CCc2c(F)ccc(O)c2C1,Potency,[2],inactive
same,Potency,[3],inactive
same,Potency,[4],inactive
c1ccc2sc(SNC3CCCCC3)nc2c1,Potency,[3],28200 nM (active)
CCCN(CCC)C1Cc2cc(OC)c(OC)cc2C1,Potency,[2],inactive
same,Potency,[3],inactive
same,Potency,[4],inactive
CN1C2CCC1CC(OC(c1ccccc1)c1ccccc1N)C2 (stereo not drawn),Potency,[2],inactive
same,Potency,[3],inactive
same,Potency,[4],inactive
CCCN1CCc2cccc3c2[C@H]1Cc1ccc(O)c(O)c1-3,Potency,[2],inactive
same,Potency,[3],inactive
same,Potency,[4],inactive
O=[N+]([O-])c1ccccc1,Potency,[3],inactive
same,Potency,[4],inactive
Oc1ccc2c3c1O[C@H]1c4oc5ccccc5c4C[C@@]4(O)C(C2)N(CC2CC2)CCC314 (stereo partly drawn),Potency,[3],inactive
same,Potency,[4],inactive
CN(N=O)c1cc(O)ccc1O,Potency,[3],inactive
same,Potency,[4],inactive
C[N+]1(C)CCc2cc3c(cc2[C@H]1[C@@H]1OC(=O)c2c1ccc1c2OCO1)OCO3,Potency,[3],inactive
same,Potency,[4],inactive
